This is a sample that favours compounds with a hit; in the whole collection about 0.69% have one here.
AT treatment: potential ataxia-telangiectasia treatment | F2112 A-T fibroblasts, KAP-1 phosphorylation AlphaLISA; neocarzinostatin DNA damage 30 min before lysis | Potency, µM (titrated, usually from 57.5 µM), hits mostly activators | hit rate 0.19% among 320,000; also: nearly all actives have a fitted effect of over 45% in size
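ATM-like activity read as KAP-1 phosphorylation via AlphaLISA donor/acceptor antibody pairs after lysis and 6 hr at 25C. Cells were ATM-null patient fibroblasts (F2112, hTERT), dosed 60 min, then exposed to the DSB inducer NCS for 30 min.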
PKM2 activator: activators of human pyruvate kinase M2; P14618; purified PKM2, Kinase-Glo ATP luminescence, activation; response scale: 0% is enzyme alone, no compound; Potency, µM (series often up to 57.5 µM), hits mostly activators; hit rate 0.34% among 260,000; AID 1631; also: nearly all actives have a fitted effect of over 55% in size
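ATP formation by purified human PK-M2, quantified via coupled luciferase luminescence after 1 h at room temperature with 0.1 mM ADP and 0.5 mM PEP final.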
Tb PFK inh: blocks T. brucei phosphofructokinase; O15648; T. brucei PFK, ADP-Glo luminescence; Potency, µM (highest dose often 57.5 µM), hits mostly inhibitors; hit rate 0.17% among 330,000; AID 485367; also: nearly all actives have a fitted effect of over 60% in size
Target sequence (O15648 whole entry, looked up): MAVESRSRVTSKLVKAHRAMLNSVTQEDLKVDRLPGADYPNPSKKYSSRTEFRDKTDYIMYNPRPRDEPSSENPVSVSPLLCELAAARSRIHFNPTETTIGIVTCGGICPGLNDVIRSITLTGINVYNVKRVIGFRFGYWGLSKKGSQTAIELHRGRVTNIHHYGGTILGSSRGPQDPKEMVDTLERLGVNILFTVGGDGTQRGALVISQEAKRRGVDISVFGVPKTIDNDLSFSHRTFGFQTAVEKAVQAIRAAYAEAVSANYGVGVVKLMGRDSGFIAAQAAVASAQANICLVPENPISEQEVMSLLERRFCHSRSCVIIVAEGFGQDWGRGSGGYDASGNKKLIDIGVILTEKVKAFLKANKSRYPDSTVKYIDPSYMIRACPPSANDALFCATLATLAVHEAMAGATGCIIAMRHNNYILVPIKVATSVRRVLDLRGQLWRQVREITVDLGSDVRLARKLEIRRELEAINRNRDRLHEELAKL
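In TEA buffer at pH 8.0 with 5 mM MgCl2, enzyme (1.25 nM) converted F6P (0.5 mM) and ATP (0.1 mM) for 45 min at room temperature. ADP product was read by luciferase luminescence.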
IL-2 act: IL-2 activation; IL-2 activation reporter assay, cell-based qHTS; stimulated with anti-CD3/CD4/CD28 beads; in transgenic mouse T cells; AID 652025; activation, % (series mostly up to about 46 µM); hit rate 0.065% among 360,000; in the data active = activation above about 50%; inconclusive = mostly about 30% to 49%
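Readout: EGFP and DsRed signals by fluorescent plate cytometry. Unstimulated transgenic mouse T cells received compound 60 min before antibody-bead stimulation, then incubated 18 h at 37 degrees C.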
TCR act: T cell receptor activation | Potency, µM (highest dose often 9.22 µM), usual class: activators | 330,000 tested, under 10 active | primary human leukocytes, anti-CD3, IL-2 HTRF, 48 h
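Readout: HTRF IL-2, Eu-cryptate/d2 antibody pair, 320nm excitation, 665nm emission. Stimulus: a-CD3 beads, no co-stimulation. Cells: primary human leukocytes. Exposure: 48 hr with compound.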
a7 integrin act: activators of alpha7 integrin expression for muscular dystrophy | hit rate 0.064% among 350,000 | alpha7betagal myoblasts, beta-gal FDG fluorescence, 48 h | AID 624291 | Potency, µM (doses to about 38.3 µM), usual class: activators; also: nearly all actives have a fitted effect of over 60% in size
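Alpha7betagal+/- myoblasts (passage 13) were plated 16-24 hr, then exposed to compounds (1:260 dilution of DMSO stock) for 48 hours at 37C. After MPER lysis, β-galactosidase reporter activity was read as FDG fluorescence (ex 480/em 540) after 30 minutes.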
Large screens that a line does not name were inactive. Unless noted, calls follow the shape of the dose curve; as a rule, active = well fitted curve in the direction sought with a large enough effect; inconclusive = small, poorly fitted or top-dose-only effect, or another doubt; inactive = no such curve, though single readings can be large; an effect the other way counts as inactive or inconclusive.

CCCCc1nc2c(c3c1C[C@H](C)OC3)CN(C(=O)c1cc(I)ccc1F)CC2	none (no result: AT treatment, Tb PFK inh, IL-2 act, TCR act, a7 integrin act)
COc1ccc(Cl)cc1NC(=O)CC(=O)Nc1cc(Cl)ccc1OC	a7 integrin act 14.1µM (no result: PKM2 activator)
COc1ccc(C2/C=C\CN(C(=O)C3CCCC3)CC(=O)N2Cc2ccc(F)cc2)cc1 (configuration not stated)	AT treatment 14.1µM
CCOc1ccc(C(=O)N2CCN(c3cccc(Cl)c3)CC2)cc1	none
CSc1c(C#N)c(N)nc2sc(C(=O)c3ccccc3)c(N)c12	IL-2 act 275
COc1cc2c(cc1OC)C1O[C@](CCCCN3C(=O)c4ccccc4C3=O)(C2)Oc2cc(C)n(Cc3ccccc3)c(=O)c21	none (no result: IL-2 act, TCR act, a7 integrin act)
Cc1cc(C)c2c(N)c(C(=O)NN)sc2n1	AT treatment 18µM
O=C(/C(=C/c1ccc(Cl)cc1)c1nc2ccccc2[nH]1)c1cccs1	AT treatment 3.5µM, a7 integrin act inconclusive
Cc1nc(NCc2ccccc2)c2nc(-c3ccccc3)n(CC(C)(C)CN(C)C)c2n1	none (no result: AT treatment, Tb PFK inh, IL-2 act, TCR act, a7 integrin act)
CC(C)Cn1c(O)c(/C=C2\C=NN=C2c2ccccc2)sc1=S	AT treatment 32µM
O=C(O)c1ccc(S(=O)(=O)N[C@H](Cc2ccc([N+](=O)[O-])cc2)C(=O)O)cc1	none (no result: PKM2 activator, IL-2 act, TCR act, a7 integrin act)
CN1C(C(=O)NCC2CC2)CC2Cn3c(nc4cc(Cl)c(Cl)cc43)C21 (configuration not stated)	AT treatment 35µM
COc1ccc(Nc2cc(O)c3ncccc3c2)cc1	none (no result: PKM2 activator, IL-2 act, TCR act, a7 integrin act)
COc1cc2c(cc1OC)CN(S(=O)(=O)c1ccc3c(c1)OCCO3)CC2	PKM2 activator 8.91µM
CCCc1nn(C)c(C(=O)Nc2ccc(C(C)(C)C)cc2)c1Cl	AT treatment 35µM
O=S(=O)(Nc1ccc2ccccc2n1)c1ccc2c(c1)CCO2	PKM2 activator 11µM
N#C/C(=C\c1ccc(N2CCOCC2)o1)c1ccccc1	AT treatment inconclusive, PKM2 activator inconclusive, Tb PFK inh inconclusive
O=S(=O)(NCC(c1ccco1)N1CCOCC1)c1ccc(Cl)cc1 (configuration not stated)	a7 integrin act 14µM
Cc1occc1-c1nnc(SCCCC(=O)c2ccc(F)cc2)n1C	PKM2 activator 25.1µM
CC(=O)NNS(=O)(=O)c1ccccc1[N+](=O)[O-]	none
Cc1nc(N2CCOCC2)c2nc(-c3ccccc3)n(CCN3CCCC3)c2n1	none (no result: AT treatment, Tb PFK inh, IL-2 act, TCR act, a7 integrin act)
Cc1cc2c(cc1S(=O)(=O)N(C)c1ccccc1)n(C)c(=O)n2C	PKM2 activator 13µM (no result: TCR act)
Cn1cnnc1SCC(=O)N1N=C2/C(=C/c3ccco3)CCCC2C1c1ccco1 (configuration not stated)	PKM2 activator 28.2µM
COc1cccc(OC)c1OCc1cc(C2C3CCCC=C3C(C#N)=C(N)C2(C#N)C#N)c(C)cc1C (configuration not stated)	PKM2 activator 4.5µM
CCC1=C(OC(=O)N(CC)CC)N2C(=O)OC(=NCCOC)[C@]2(C)[C@H]2C1=CC[C@H]1C(=O)N(C)C(=O)[C@H]12	none (no result: AT treatment, Tb PFK inh, IL-2 act, TCR act, a7 integrin act)
CC(=O)c1cccc(S(=O)(=O)N2CCCC(c3nc4c(nnn4Cc4cccc(Cl)c4)c(=O)[nH]3)C2)c1 (configuration not stated)	none
Cc1cccc(-n2nnnc2SCn2nnc3ccccc3c2=O)c1	PKM2 activator 16µM
Cc1ccc(-n2nnnc2SCn2nnc3ccccc3c2=O)cc1	none
C(=C\c1nccc2c1[nH]c1ccccc12)/c1ccccc1	AT treatment 22.4µM
O=C(COC(=O)CCC(=O)c1ccc(F)cc1)Nc1ccc(Cl)cn1	a7 integrin act inconclusive (no result: PKM2 activator)
Cc1cc(NC(=O)/C(C#N)=C/c2ccc(-c3cccc(C(F)(F)F)c3)o2)n(-c2ccccc2)n1	none
CC1=CC(C)(C)n2c(O)c(N=N)c3c(C)ccc1c32	AT treatment 32µM
COc1ccccc1S(=O)(=O)N1CCN(S(=O)(=O)c2ccccc2C#N)CC1	PKM2 activator 2µM, a7 integrin act inconclusive
CC(=O)Nc1ccccc1NS(=O)(=O)c1ccccc1[N+](=O)[O-]	PKM2 activator 40µM
CCn1c(O)c(/C=C2\C=NN=C2c2ccccc2)sc1=S	none
